# Data as given in PubChem BioAssay (EPA / NIEHS).
# Several values for one entry are separate records, joined by “and”; a condition that tells them apart may be missing. Equal entries are not always repeated. Records with an inconclusive call do not appear. Activity calls are given as the source filed them. How the source made its calls: active means hit-call score of the fitted dose curve at least 0.9, where 1 is the maximum; inconclusive means response in the unintended direction; inactive means score below 0.9.
# Experiments:
# [1] = target: PGR (gene 5241) (UniProt P06401); assay: NVS_NR_hPR: NovaScreen (NVS) Nuclear Receptor Binding Assay for human Progestron Receptor (PR) (AID 2283360);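 further: active means loss of bound radioligand signal versus DMSO baseline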
# In short: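 Radioligand competition binding on receptor extracted from T47D cells, read by scintillation counting 18 h after dosing. Loss of signal versus DMSO; primary screen in duplicate at 25 uM, actives followed in concentration series.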
# [2] = system: guinea pig Dopamine Transporter (DAT), gene 100714898; assay: NVS_TR_gDAT: NovaScreen (NVS) Transporter Assay for guinea pig Dopamine Transporter (DAT) (AID 2283369);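 further: active compounds lower bound radioligand signal relative to DMSO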
# In short: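 Guinea pig striatal membranes; radioligand displacement measured by filter-based scintillation counting 2 h after dosing. Initial duplicate screen at 25 uM, then concentration-response up to 50 uM for hits; loss of signal versus DMSO baseline.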
# [3] = target: human Dopamine Transporter (DAT), SLC6A3 (gene 6531) (UniProt Q01959); assay: NVS_TR_hDAT: NovaScreen (NVS) Transporter Assay for human Dopamine Transporter (DAT) (AID 2283374);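 further: activity means loss of bound radioligand signal relative to DMSO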
# In short: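 Extracted human SLC6A3 protein incubated 1 h with radioligand and test chemical; bound fraction separated on filters and counted. Single 25 uM duplicate screen preceded concentration-response follow-up; positive and negative controls on every plate.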
# [4] = target: Nuclear receptor subfamily 1 group I member 2 (Homo sapiens) (UniProt O75469); assay: NVS_NR_hPXR: NovaScreen (NVS) Nuclear Receptor Binding Assay for human Pregnane X Receptor (PXR) (AID 2283365);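 further: a drop in FRET signal versus DMSO baseline means the compound binds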
# In short: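 Cell-free binding assay with extracted human PXR protein, read by TR-FRET 2 h after dosing; loss of signal relative to DMSO baseline indicates binding. Primary screen at 25 uM in duplicate, actives retested in concentration series.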
# [5] = target: Glucocorticoid receptor (Homo sapiens) (UniProt P04150); assay: NVS_NR_hGR: NovaScreen (NVS) Nuclear Receptor Binding Assay for human Glucocorticoid Receptor (GR) (AID 2283363);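 further: activity is loss of specific radioligand binding signal relative to DMSO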
# In short: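 Single-readout cell-free binding: radioligand plus extracted receptor, 16-hour dosing, filter radiodetection; 25 uM duplicate primary, concentration series secondary.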
# [6] = target: rat Androgen Receptor (AR), Ar (gene 24208) (UniProt P15207); assay: NVS_NR_rAR: NovaScreen (NVS) Nuclear Receptor Binding Assay for rat Androgen Receptor (AR) (AID 2283366)
# In short: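 Actives from a duplicate single-concentration (25 uM) primary run went on to concentration series. Displacement of radioligand was counted by filtration and scintillation, 18 h post-dose, using prostate extracts from testosterone-pretreated rats, with DMSO as baseline.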
# [7] = target: human Peroxisome Proliferator-activated Receptor alpha (PPARa), PPARA (gene 5465) (UniProt Q07869); assay: NVS_NR_hPPARa: NovaScreen (NVS) Nuclear Receptor Binding Assay for human Peroxisome Proliferator-activated Receptor alpha (PPARa) (AID 2283359);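 further: activity means loss of TR-FRET signal versus DMSO baseline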
# In short: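 One-hour incubation, cell-free extracted protein, TR-FRET binding readout; signal loss vs DMSO scored. Screen: 25 uM duplicates, confirmatory dose series for actives.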
# [8] = target: Retinoic acid receptor alpha (Homo sapiens) (UniProt P10276); assay: NVS_NR_hRARa_Agonist: NovaScreen (NVS) Nuclear Receptor Binding Assay for human Retinoic Acid Alpha Receptor Agonism (RAR) (AID 2283361)
# In short: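 Compounds screened at 25 uM, duplicate, then in concentration series if active. Detection: TR-FRET gain of signal versus DMSO after 2 h with cell-free extracted RARα.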
# [9] = target: human Thyroid Receptor Alpha (TRa), THRA (gene 7067) (UniProt P10827); assay: NVS_NR_hTRa_Antagonist: NovaScreen (NVS) Nuclear Receptor Binding Assay for human Thyroid Receptor Alpha Antagonism (TRa) (AID 2283362);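 further: activity is loss of signal relative to DMSO baseline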
# In short: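 Cell-free binding assay on extracted receptor protein, read 1 h after chemical dosing by AlphaLISA chemiluminescence; loss of signal relative to DMSO baseline marks antagonism. Primary screen ran in duplicate at 25 uM, with concentration series for actives.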
# [10] = target: guinea pig Sigma Receptor, Non-selective Binding, SIGMAR1 (gene 100135589) (UniProt Q60492); assay: NVS_OR_gSIGMA_NonSelective: NovaScreen (NVS) Nuclear Receptor Binding Assay for guinea pig Sigma Receptor, Non-selective Binding (AID 2283367)
# In short: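 Test chemicals were screened in duplicate at 25 uM, then in concentration series if active, against radioligand binding to guinea pig brain membranes; filtration and scintillation counting at 1 h measured remaining bound ligand.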
# human Dopamine Transporter (DAT), SLC6A3 (gene 6531), sequence (Q01959 whole entry, looked up): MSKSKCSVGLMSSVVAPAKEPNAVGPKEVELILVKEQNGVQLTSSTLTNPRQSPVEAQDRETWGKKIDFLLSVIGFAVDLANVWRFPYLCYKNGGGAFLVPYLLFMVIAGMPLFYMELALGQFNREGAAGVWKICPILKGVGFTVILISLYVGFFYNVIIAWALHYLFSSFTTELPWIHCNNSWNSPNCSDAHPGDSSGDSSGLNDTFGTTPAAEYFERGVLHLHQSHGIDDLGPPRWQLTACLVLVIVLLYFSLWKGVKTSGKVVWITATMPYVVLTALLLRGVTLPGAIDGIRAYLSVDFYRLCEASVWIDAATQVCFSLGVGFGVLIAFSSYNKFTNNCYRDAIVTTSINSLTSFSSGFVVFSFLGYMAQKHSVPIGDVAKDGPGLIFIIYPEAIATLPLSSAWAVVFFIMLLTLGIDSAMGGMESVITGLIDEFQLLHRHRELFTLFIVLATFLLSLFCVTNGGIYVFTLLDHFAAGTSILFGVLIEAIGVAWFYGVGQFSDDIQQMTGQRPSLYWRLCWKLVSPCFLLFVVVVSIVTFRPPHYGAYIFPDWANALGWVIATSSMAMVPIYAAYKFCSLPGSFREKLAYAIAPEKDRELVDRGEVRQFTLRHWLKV
# Retinoic acid receptor alpha (Homo sapiens), sequence (P10276 whole entry, looked up): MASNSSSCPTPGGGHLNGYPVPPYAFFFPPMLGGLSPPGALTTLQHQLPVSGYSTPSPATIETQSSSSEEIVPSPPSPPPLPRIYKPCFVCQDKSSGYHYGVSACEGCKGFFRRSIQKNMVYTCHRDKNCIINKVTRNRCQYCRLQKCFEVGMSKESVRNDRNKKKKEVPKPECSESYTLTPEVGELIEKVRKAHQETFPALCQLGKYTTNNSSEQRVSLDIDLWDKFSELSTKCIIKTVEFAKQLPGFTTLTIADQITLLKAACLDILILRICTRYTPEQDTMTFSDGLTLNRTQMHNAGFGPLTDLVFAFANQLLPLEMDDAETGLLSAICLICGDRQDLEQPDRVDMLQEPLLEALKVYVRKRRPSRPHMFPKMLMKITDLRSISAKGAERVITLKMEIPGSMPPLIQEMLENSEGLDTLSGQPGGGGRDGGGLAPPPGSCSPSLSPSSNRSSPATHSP
# human Peroxisome Proliferator-activated Receptor alpha (PPARa), PPARA (gene 5465), sequence (Q07869 whole entry, looked up): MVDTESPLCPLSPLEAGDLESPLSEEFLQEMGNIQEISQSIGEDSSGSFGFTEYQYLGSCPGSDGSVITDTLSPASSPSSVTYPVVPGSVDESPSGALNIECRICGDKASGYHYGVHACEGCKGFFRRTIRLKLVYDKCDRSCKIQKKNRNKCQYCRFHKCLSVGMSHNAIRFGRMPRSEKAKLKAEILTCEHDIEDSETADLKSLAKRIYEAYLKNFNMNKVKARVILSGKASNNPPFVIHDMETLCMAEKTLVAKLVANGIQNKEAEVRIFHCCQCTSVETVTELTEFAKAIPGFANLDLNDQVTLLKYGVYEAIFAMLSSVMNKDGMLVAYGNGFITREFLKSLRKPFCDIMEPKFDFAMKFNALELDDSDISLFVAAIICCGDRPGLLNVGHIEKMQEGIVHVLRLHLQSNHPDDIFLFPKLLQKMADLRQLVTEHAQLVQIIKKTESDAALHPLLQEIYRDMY
# Glucocorticoid receptor (Homo sapiens), sequence (P04150 whole entry, looked up): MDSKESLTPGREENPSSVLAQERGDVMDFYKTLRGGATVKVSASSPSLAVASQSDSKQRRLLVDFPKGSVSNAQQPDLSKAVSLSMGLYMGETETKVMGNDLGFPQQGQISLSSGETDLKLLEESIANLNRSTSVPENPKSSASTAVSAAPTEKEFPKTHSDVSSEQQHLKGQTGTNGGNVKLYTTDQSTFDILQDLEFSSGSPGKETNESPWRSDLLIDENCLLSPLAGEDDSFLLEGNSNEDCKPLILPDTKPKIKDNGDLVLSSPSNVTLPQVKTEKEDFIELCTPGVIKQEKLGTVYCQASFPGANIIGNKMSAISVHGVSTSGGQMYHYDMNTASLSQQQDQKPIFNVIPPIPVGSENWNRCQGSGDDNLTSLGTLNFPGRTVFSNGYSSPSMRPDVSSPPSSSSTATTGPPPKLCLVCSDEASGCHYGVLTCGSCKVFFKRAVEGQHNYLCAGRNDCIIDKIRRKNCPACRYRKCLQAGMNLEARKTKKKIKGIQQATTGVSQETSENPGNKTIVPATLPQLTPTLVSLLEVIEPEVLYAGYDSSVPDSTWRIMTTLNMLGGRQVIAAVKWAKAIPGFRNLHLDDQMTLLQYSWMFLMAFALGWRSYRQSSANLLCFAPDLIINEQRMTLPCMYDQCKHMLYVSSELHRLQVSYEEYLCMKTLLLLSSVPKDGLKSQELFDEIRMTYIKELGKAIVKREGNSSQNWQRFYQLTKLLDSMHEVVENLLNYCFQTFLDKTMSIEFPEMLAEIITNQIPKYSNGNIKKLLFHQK
# rat Androgen Receptor (AR), Ar (gene 24208), sequence (P15207 whole entry, looked up): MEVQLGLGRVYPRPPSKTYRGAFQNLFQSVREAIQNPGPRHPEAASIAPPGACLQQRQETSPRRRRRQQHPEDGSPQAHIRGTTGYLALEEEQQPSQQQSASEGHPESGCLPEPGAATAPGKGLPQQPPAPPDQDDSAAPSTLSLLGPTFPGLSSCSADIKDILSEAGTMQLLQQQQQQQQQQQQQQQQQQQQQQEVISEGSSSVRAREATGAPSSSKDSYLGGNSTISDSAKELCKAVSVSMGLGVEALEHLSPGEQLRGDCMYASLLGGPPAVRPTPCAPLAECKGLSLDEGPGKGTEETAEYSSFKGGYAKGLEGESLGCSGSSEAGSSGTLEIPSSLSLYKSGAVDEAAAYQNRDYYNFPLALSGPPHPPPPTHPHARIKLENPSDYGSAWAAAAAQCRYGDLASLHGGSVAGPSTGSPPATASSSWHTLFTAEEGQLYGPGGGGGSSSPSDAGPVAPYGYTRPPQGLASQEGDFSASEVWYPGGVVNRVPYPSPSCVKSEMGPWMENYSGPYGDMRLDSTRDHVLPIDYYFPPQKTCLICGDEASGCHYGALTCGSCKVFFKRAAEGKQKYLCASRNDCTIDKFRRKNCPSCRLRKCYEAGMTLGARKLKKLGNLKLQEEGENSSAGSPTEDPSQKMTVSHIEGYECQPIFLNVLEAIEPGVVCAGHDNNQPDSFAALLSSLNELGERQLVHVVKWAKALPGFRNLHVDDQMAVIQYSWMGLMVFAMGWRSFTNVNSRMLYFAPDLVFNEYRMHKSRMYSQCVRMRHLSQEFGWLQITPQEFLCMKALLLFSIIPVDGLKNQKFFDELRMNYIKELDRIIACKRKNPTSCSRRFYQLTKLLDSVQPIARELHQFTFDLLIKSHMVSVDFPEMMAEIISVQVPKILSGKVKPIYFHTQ
# PGR (gene 5241), sequence (P06401 whole entry, looked up): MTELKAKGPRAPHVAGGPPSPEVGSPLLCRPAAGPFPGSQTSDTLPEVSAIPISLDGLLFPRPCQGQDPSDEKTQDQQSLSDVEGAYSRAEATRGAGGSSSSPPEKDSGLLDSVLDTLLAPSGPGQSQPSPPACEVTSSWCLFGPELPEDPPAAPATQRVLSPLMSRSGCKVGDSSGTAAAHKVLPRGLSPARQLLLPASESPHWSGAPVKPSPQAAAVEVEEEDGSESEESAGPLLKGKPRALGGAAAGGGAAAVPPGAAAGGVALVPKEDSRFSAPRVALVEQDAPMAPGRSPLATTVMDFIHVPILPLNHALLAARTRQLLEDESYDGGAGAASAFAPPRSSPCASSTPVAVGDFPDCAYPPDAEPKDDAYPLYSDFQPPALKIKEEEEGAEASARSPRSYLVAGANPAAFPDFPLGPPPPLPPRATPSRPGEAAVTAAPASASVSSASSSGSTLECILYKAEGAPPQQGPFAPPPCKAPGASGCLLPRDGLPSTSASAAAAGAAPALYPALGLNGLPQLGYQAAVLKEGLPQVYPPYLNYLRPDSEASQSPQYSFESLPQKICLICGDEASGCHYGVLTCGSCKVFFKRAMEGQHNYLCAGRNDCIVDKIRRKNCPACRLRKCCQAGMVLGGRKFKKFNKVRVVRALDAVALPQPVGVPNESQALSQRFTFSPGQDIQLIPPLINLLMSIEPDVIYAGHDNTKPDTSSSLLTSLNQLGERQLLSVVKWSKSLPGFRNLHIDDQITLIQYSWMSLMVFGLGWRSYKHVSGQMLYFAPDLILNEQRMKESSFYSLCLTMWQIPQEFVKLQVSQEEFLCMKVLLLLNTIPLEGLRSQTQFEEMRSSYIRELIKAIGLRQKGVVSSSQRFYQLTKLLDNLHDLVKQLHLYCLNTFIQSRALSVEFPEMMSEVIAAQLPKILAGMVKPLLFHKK
# Nuclear receptor subfamily 1 group I member 2 (Homo sapiens), sequence (O75469 whole entry, looked up): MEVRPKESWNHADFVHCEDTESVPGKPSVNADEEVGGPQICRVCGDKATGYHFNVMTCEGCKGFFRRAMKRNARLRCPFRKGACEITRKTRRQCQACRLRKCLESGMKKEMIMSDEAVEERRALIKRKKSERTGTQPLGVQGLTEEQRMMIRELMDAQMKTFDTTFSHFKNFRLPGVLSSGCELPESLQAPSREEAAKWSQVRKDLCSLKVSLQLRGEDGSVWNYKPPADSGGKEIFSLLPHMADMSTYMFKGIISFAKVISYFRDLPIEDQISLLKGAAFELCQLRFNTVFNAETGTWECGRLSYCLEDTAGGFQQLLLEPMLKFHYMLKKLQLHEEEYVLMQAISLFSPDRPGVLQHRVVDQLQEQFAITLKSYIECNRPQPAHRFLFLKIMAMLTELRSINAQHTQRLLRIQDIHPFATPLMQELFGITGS
# guinea pig Sigma Receptor, Non-selective Binding, SIGMAR1 (gene 100135589), sequence (Q60492 whole entry, looked up): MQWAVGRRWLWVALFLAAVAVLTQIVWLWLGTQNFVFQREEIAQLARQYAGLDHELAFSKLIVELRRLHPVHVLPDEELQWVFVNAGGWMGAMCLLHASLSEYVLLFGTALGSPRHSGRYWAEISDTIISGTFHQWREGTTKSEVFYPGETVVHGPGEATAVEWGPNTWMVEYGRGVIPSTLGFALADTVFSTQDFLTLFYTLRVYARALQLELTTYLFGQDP
smiles,measurement,setting,value
Cc1ccccc1OP(=O)(Oc1ccccc1)Oc1ccccc1,outcome,[1],inactive
same,AC50,[2],13.9 µM (active)
same,AC50,[3],2.25 µM (active)
Clc1cccc(Cl)c1Cl,outcome,[1],inactive
same,outcome,[4],inactive
CCOC(=O)C(SP(=S)(OC)OC)c1ccccc1 (configuration not stated),outcome,[1],inactive
O=C1C=CC(=O)c2ccccc21,AC50,[1],38.6 µM (active)
same,AC50,[5],4.63 µM (active)
same,outcome,[6],inactive
same,AC50,[2],5.42 µM (active)
O=C1c2ccccc2C(=O)C1C(=O)C(c1ccccc1)c1ccc(Cl)cc1 (configuration not stated),outcome,[7],inactive
same,AC50,[5],3.72 µM (active)
same,AC50,[6],4.96 µM (active)
O=C(N[C@H]1CN2CCC1CC2)c1ccc2c(c1)OCCO2,outcome,[1],inactive
same,outcome,[8],inactive
OC(Cc1ccccc1Cl)(Cn1[nH]cnc1=S)C1(Cl)CC1 (configuration not stated),outcome,[1],inactive
same,outcome,[6],inactive
Cc1cc(Cl)ccc1O,outcome,[7],inactive
N#Cc1cccnc1,outcome,[7],inactive
CC(C)(C)c1ccccc1O,outcome,[7],inactive
same,outcome,[2],inactive
same,outcome,[3],inactive
N#CCCC(Br)(C#N)CBr (configuration not stated),outcome,[7],inactive
same,AC50,[2],7.56 µM (active)
CCCCCCCCCCCCc1cccc(S(=O)(=O)O)c1,AC50,[7],9.25 µM (active)
same,AC50,[1],15.9 µM (active)
same,AC50,[5],4.55 µM (active)
same,AC50,[4],26.6 µM (active)
same,AC50,[3],32.9 µM (active)
C[C@]12CC[C@@H](O)C[C@@H]1CC[C@@H]1[C@@H]2CC[C@]2(C)C(=O)CC[C@@H]12,outcome,[1],inactive
O=c1oc2ccccc2c(O)c1C(CC(O)c1ccc(-c2ccc(Br)cc2)cc1)c1ccccc1 (configuration not stated),AC50,[1],23.9 µM (active)
same,AC50,[5],7.76 µM (active)
O=C(O)C1(c2ccc3c(c2)OC[C@H](Cc2ccc(-c4ccccc4)cc2)[C@H]3O)CCCC1,outcome,[1],inactive
same,outcome,[8],inactive
Oc1cc(Cl)c(Cl)cc1Cl,outcome,[7],inactive
CCOc1cc(C=O)ccc1O,outcome,[9],inactive
CCCCCCCCCCCCOS(=O)(=O)O,AC50,[7],15.8 µM (active) and 8.71 µM (active)
same,AC50,[5],11.6 µM (active) and 12.7 µM (active)
same,AC50,[4],38.1 µM (active) and 17.4 µM (active)
CCC[CH2][Sn]([Cl])([Cl])[CH2]CCC,AC50,[7],12 µM (active)
same,AC50,[8],38 µM (active)
same,AC50,[5],3.88 µM (active)
same,AC50,[4],5.56 µM (active)
Cc1ccccc1OP(=O)(Oc1ccccc1C)Oc1ccccc1C,outcome,[1],inactive
O=[N+]([O-])c1ccc(Cl)c([N+](=O)[O-])c1,outcome,[7],inactive
same,AC50,[5],4.52 µM (active)
same,AC50,[6],3.07 µM (active)
O=[N+]([O-])c1ccc(Nc2ccccc2)cc1,AC50,[1],37.6 µM (active)
same,AC50,[2],4.24 µM (active)
same,AC50,[3],5.62 µM (active)
N#CCC#N,outcome,[7],inactive
same,outcome,[4],inactive
CCOP(=O)(OCC)OC(=CCl)c1ccc(Cl)cc1Cl,AC50,[1],42.9 µM (active)
same,AC50,[5],25 µM (active)
same,AC50,[10],10.9 µM (active)
same,AC50,[2],25 µM (active)
same,AC50,[3],25 µM (active)
Cc1cc(C(C)(C)c2ccc(O)c(C)c2)ccc1O,AC50,[1],23.3 µM (active)
same,AC50,[5],1.82 µM (active)
same,outcome,[6],inactive
same,AC50,[2],6.35 µM (active)
same,AC50,[3],1.62 µM (active)
